Assay results as given in PMC5540273 (PLoS ONE, 2017).
“And” between values parts separate entries of the source, which are not always exact repeats. Equal entries are not always repeated. Where two headings read alike, the source gives them in different places.

Tests used:
Settings in all cases: n = 1
[1] = system: BMPR1A
[2] = system: BMPR1B
[3] = system: BMPR2
[4] = system: BMX
[5] = system: BRAF
[6] = system: T1, BRK
T1 construct: gene PTK6

[7] = system: BRSK1
[8] = system: BRSK2
[9] = system: BTK
[10] = system: BUB1
[11] = system: CAMK1B
[12] = system: CAMK1D
[13] = system: CAMK1G
[14] = system: CAMK1
[15] = system: CAMK2A
[16] = system: CAMK2B
[17] = system: CAMK2D
[18] = system: CAMK2G
[19] = system: CAMK4
[20] = system: CAMKK1
[21] = concentration: 1 μM, replicates: in singlicate
[22] = concentration: 1 μM,replicates: in singlicate, 1 µM
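Note: KINOMEscan kinase panel screen.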

COc1ccc(Nc2nccc(NCCNC(=O)Nc3ccccc3F)n2)cc1 [GSK1379901]
%Inh [1, 21]: 0%
%Inh [2, 21]: 0%
%Inh [3, 21]: 6%
%Inh [4, 21]: 2%
%Inh [5, 21]: 0%
%Inh [6, 21]: 36%
%Inh [7, 21]: 16%
%Inh [8, 21]: 0%
%Inh [9, 21]: 0%
%Inh [10, 21]: 53%
%Inh [11, 21]: 35%
%Inh [12, 21]: 3%
%Inh [13, 21]: 69%
%Inh [14, 21]: 1%
%Inh [15, 21]: 0%
%Inh [16, 21]: 0%
%Inh [17, 21]: 51%
%Inh [18, 21]: 13%
%Inh [19, 21]: 0%
%Inh [20, 21]: 0%

Cc1nnc(-c2ccc3occ(-c4ccc(S(C)=O)cc4)c3c2)[nH]1 (centres unmarked)
%Inh [1, 21]: 11%
%Inh [2, 21]: 37%
%Inh [3, 21]: 26%
%Inh [4, 21]: 0%
%Inh [5, 21]: 2%
%Inh [6, 21]: 0%
%Inh [7, 21]: 38%
%Inh [8, 21]: 0%
%Inh [9, 21]: 0%
%Inh [10, 21]: 26%
%Inh [11, 21]: 1%
%Inh [12, 21]: 15%
%Inh [13, 21]: 23%
%Inh [14, 21]: 9%
%Inh [15, 21]: 4%
%Inh [16, 21]: 12%
%Inh [17, 21]: 10%
%Inh [18, 21]: 12%
%Inh [19, 21]: 0%
%Inh [20, 21]: 14%

CCn1c(-c2cccnc2O)nc2cnccc21 [SB-736715]
%Inh [1, 21]: 0%
%Inh [2, 21]: 0%
%Inh [3, 21]: 0%
%Inh [4, 21]: 0%
%Inh [5, 21]: 0%
%Inh [6, 21]: 0%
%Inh [7, 21]: 0%
%Inh [8, 21]: 0%
%Inh [9, 21]: 0%
%Inh [10, 21]: 6%
%Inh [11, 21]: 30%
%Inh [12, 21]: 0%
%Inh [13, 21]: 0%
%Inh [14, 21]: 0%
%Inh [15, 21]: 0%
%Inh [16, 21]: 0%
%Inh [17, 21]: 0%
%Inh [18, 21]: 0%
%Inh [19, 21]: 0%
%Inh [20, 21]: 2%

Cc1ccc(NC(=O)Nc2cccc(C(F)(F)F)c2)cc1 [GSK955403]
%Inh ([1]; 1 µM): 94.6%
%Inh ([2]; 1 µM): 0%
%Inh ([3]; 1 µM): 1%
%Inh ([4]; 1 µM): 0%
%Inh ([5]; 1 µM): 0%
%Inh ([6]; 1 µM): 0%
%Inh ([7]; 1 µM): 0%
%Inh ([8]; 1 µM): 0%
%Inh ([9]; 1 µM): 0%
%Inh ([10]; 1 µM): 0%
%Inh ([11]; 1 µM): 0%
%Inh ([12]; 1 µM): 25%
%Inh ([13]; 1 µM): 10%
%Inh ([14]; 1 µM): 7%
%Inh ([15]; 1 µM): 32%
%Inh ([16]; 1 µM): 25%
%Inh ([17]; 1 µM): 8%
%Inh ([18]; 1 µM): 4%
%Inh ([19]; 1 µM): 5%
%Inh ([20]; 1 µM): 9%

CSc1nn2c(=O)cc(N3CCOCC3)nc2n1Cc1cccc(C(F)(F)F)c1C [GSK2363608]
%Inh [1, 22]: 17% and 0%
%Inh [3, 22]: 22% and 0%
%Inh [4, 22]: 8% and 0%
%Inh [5, 22]: 0% and 5%
%Inh [6, 22]: 0% and 10%
%Inh [7, 22]: 7% and 4%
%Inh [8, 22]: 4% and 0%
%Inh [10, 22]: 13% and 0%
%Inh [11, 22]: 31% and 0%
%Inh [12, 22]: 9% and 19%
%Inh [13, 22]: 0% and 11%
%Inh [14, 22]: 1% and 13%
%Inh [17, 22]: 2% and 19%
%Inh [18, 22]: 0% and 15%

NC(=O)c1nnc2ccccc2c1N
%Inh ([9]; 1 µM): 43%
